We go through 14 compounds from PubChem BioAssay.

The source made the active and inactive calls.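 The calls were made as follows, unless noted: active = inhibition above 20% together with a positive visual image hit; inconclusive = visual image hit but inhibition not above 20%; inactive = no visual image hit.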

A short description of test [1]: inhibitors of TNFa-induced NFkB p65 translocation, primary screen, imaging, HUVEC, MLSMR starter and 10KST1 sets (AID 438).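 Also: compound added about 3h40 before a 20 min TNFalpha stimulation.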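 As to inhibition: signal is the nuclear over cytoplasmic p65 intensity ratio per well.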 The conditions noted are these: HUVEC TNFa-induced p65 nuclear translocation; cell count: measured here: nuclei count (cytotoxicity indicator), at 2.08 µM; inhibition: at 2 µM, stronger effect = higher value, 0% TNFa-plus-vehicle, 100% no-TNFa wells.
Test [2] is described as follows: reduction of polyQ htt aggregates in cells – imaging, exon1htt(103Q)mCFP cells, high-content imaging, primary screen (AID 483;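 active = visual image review flags a hit and inhibition of aggregation exceeds 20%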;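 also: compound exposure lasted 3 days before fixation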;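 as to nuclei count: percent of the per-plate median nuclei count of sample wells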). The conditions noted are these: exon1htt(103Q)mCFP cell line, aggregate imaging, at 2 µM; inhibition of aggregation: stronger effect = higher value; nuclei count: measured here: cell count, toxicity.
Test [3] in a line: endothelial E-selectin expression blockers – imaging, HUVEC, immunofluorescence, MLSMR starter and 10KST1 sets, primary screen (AID 487;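 active = visually confirmed hit in the image check and inhibition above 20%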;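 as to inhibition: signal is fraction of cell area covered by stained E-selectin grains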;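 as to nuclei count: 100% = median nuclei count of all wells on the same plate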). The settings on record: HUVEC TNFalpha-induced E-selectin immunofluorescence imaging, at 2 µM; inhibition: stronger effect = higher value; nuclei count: measured here: cell number, toxicity.
For test [4], the target named is Voltage-gated potassium channel subunit beta-2 (Rattus norvegicus) (UniProt P62483). The test can be described thus: inhibitors of rat Kvbeta2 reductase activity – biochemical, NADPH fluorescence, primary screen (AID 622;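 active = fluorescence slope higher than the sample average by over 3 SD, cut at about -0.22 in these data, passing the limit was not always enough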;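 also: slope of raw intensity against log time taken from 70 to 1610 s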). The settings on record: recombinant KvBeta, 4-cyanobenzaldehyde reduction, at 10 µM, stronger effect = higher value.
Sequence of Voltage-gated potassium channel subunit beta-2 (Rattus norvegicus) (P62483 whole entry, looked up): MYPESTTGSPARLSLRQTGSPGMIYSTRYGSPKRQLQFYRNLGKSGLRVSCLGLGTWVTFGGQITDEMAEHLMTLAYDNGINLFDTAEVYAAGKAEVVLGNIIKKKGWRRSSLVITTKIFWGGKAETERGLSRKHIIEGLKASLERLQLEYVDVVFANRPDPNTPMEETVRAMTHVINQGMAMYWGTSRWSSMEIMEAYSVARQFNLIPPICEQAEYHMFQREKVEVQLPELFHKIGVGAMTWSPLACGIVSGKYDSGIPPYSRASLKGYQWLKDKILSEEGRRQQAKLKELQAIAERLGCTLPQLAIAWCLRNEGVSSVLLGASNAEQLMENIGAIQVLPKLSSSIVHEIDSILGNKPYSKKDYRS
Test [5] shares this target. The test can be described thus: enhancers of rat Kvbeta2 NADPH turnover – biochemical, NADPH fluorescence, primary screen (AID 623;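 active = NADPH fluorescence slope more negative than the mean of all samples by about 3 SD, 99.7% confidence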;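 also: fluorescence intensity change per second fitted from 20 to 320 s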). The conditions noted are these: Recombinant KvBeta, NADPH fluorescence decrease slope, 10 min; at 10 µM; stronger effect = lower value.
The target of test [6] is Alpha-2C adrenergic receptor (Homo sapiens) (UniProt P18825). Put plainly: compounds altering alpha2C-coupled GIRK flux – cell-based, HEK293 alpha2C/GIRK1/2, thallium flux, primary screen (AID 624;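 active = fluorescence slope after compound addition differing from the mean of all screened samples at 99.7% confidence, in either direction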;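 also: slope of fluorescence ratio to pre-addition baseline per second over 15 to 24 s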). The settings on record: thallium flux BTC fluorescence, at 10 µM, actives lie on both sides.
Sequence of Alpha-2C adrenergic receptor (Homo sapiens) (P18825 whole entry, looked up): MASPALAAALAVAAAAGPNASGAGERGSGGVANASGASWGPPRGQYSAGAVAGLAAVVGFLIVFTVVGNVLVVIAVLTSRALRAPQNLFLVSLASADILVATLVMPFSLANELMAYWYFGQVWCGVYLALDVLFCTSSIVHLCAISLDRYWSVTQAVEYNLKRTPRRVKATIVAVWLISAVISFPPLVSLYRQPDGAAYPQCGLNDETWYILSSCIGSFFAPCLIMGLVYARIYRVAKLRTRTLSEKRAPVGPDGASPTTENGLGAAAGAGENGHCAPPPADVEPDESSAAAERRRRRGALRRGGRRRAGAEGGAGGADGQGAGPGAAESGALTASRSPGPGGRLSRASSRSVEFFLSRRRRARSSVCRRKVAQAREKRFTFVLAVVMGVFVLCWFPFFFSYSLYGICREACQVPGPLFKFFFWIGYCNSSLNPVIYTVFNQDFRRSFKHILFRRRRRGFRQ
Test [7] in a line: blockers of RIG-like receptor reporter activation – cell-based, Sendai virus stimulus, luciferase, 10K MLSCN set, TLR/RLR signaling modifier project, primary screen (AID 602276;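 active = inhibition at or above 50% at 10 µM; inactive = inhibition below 50%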;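 also: firefly luciferase from ISG56 promoter only with Renilla not read in this screen; 0% = Sendai virus plus DMSO and 100% = medium plus DMSO without virus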). The conditions noted are these: HEK293 RL24 IRF3 luciferase reporter, at 10 µM, stronger effect = higher value. On the technique in general: A reporter such as luciferase makes a cellular process visible.
Test [8] is described as follows: TLR3 IRF3 reporter activation blockers – cell-based, poly I:C stimulus, luciferase, 10K MLSCN set, primary screen (AID 602277;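 active = inhibition of the reporter signal at or above 50%; inactive = inhibition below 50%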). The conditions noted are these: HEK293-TLR3 RL24 IRF3 luciferase reporter, at 10 µM, stronger effect = higher value.

`COc1cccc2cc(C(=O)N3CCN(c4ccc(C)cc4C)CC3)c(=O)oc12`: the cell count in test [1] came to 800. Besides, the inhibition (in general, the drop in the measured response relative to a control, in per cent) in test [1] is -3.4% (inactive); in test [3], -30.2% (inactive); in test [7] it was -9.04% (inactive); in test [8], 5.89% (inactive). Besides, the inhibition of aggregation in test [2] is -43.1% (inactive). In addition, the nuclei count came to 116% in test [2] and 110% in test [3]. The fluorescence slope in test [4] is -0.565 (inactive). The NADPH fluorescence slope in test [5] is -1.5e-05 (inactive). In test [6], the slope is 0.00579 (inactive).
For the compound `O=C(C1CCCN(S(=O)(=O)c2cnc[nH]2)C1)N1CCN(c2ccc(Cl)cc2)CC1` (centres undefined), in test [1], the cell count turned out to be 566. For the same compound, the inhibition was 8% (inactive) in test [1], -71.3% (inactive) in test [3], -6.86% (inactive) in test [7] and 0.571% (inactive) in test [8]. For the same compound, the inhibition of aggregation in test [2] is -31.8% (inactive). For the same compound, the nuclei count in test [2] was determined as 103%; in test [3] it was 123%. Besides, the fluorescence slope in test [4] was -0.523 (inactive). The NADPH fluorescence slope in test [5] was 3.4e-05 (inactive). Moreover, in test [6], the slope is 0.00672 (inactive).
For the compound `Cc1cc(C)cc(NC(=O)C2CCCN(S(=O)(=O)c3cnc[nH]3)C2)c1` (centres undefined), the cell count in test [1] amounted to 595. Besides, the inhibition is 17.2% (inactive) in test [1], -30% (inactive) in test [3], 14.1% (inactive) in test [7] and 33.8% (inactive) in test [8]. For the same compound, the inhibition of aggregation in test [2] was -39.1% (inactive). For the same compound, the nuclei count in test [2] was found to be 97.1%; in test [3] it was 124%. The fluorescence slope in test [4] is -0.523 (inactive). Besides, the NADPH fluorescence slope in test [5] was 1.2e-05 (inactive). For the same compound, the slope in test [6] is 0.00642 (inactive).
On to `O=C1CCCC2=C1C(c1cccc(Br)c1)n1nc(-c3ccco3)nc1N2` (centres undefined), for which the cell count in test [1] came to 568. For the same compound, the inhibition in test [1] is -1.5% (inactive); in test [3], 11.1% (inactive); in test [7] it was 9.76% (inactive); in test [8], 24.2% (inactive). Besides, the inhibition of aggregation in test [2] was -10.2% (inactive). Further, the nuclei count in test [2] was determined as 100%; in test [3], 109%. In addition, the fluorescence slope in test [4] is -0.523 (inactive). The NADPH fluorescence slope in test [5] is -2.2e-05 (inactive). The slope in test [6] is 0.00646 (inactive).
Regarding `Nc1nc(-c2ccc(Br)s2)c(Br)s1`, the cell count in test [1] came out at 579. Besides, the inhibition was -10.7% (inactive) in test [1], 18.6% (inactive) in test [3], 1.12% (inactive) in test [7] and 2.3% (inactive) in test [8]. For the same compound, the inhibition of aggregation in test [2] is 5.7% (inactive). For the same compound, the nuclei count in test [2] came to 102%; in test [3], 98%. Moreover, the fluorescence slope in test [4] was -0.507 (inactive). The NADPH fluorescence slope in test [5] was 2.9e-05 (inactive). In addition, in test [6], the slope was 0.00465 (inactive).
For the compound `COc1cccc(C2=NOC(C(=O)N3CCN(c4ccccc4)CC3)C2)c1OC` (centres undefined), in test [1], the cell count came out at 471. The inhibition in test [1] was 15% (inactive); in test [3] it was 8% (inactive); in test [7] it was 19% (inactive); in test [8] it was 6.35% (inactive). Besides, the inhibition of aggregation in test [2] is 6.5% (inactive). Moreover, the nuclei count in test [2] is 113%; in test [3], 99.4%. The fluorescence slope in test [4] was -0.536 (inactive). Also, the NADPH fluorescence slope in test [5] was -8.8e-06 (inactive). Besides, in test [6], the slope is 0.00606 (inactive).
In the case of `CCOc1cc(-c2nc(-c3ccc(C)nc3OCC)no2)cc(OCC)c1OCC`, in test [1], the cell count came out at 612. The inhibition in test [1] was 0% (inactive); in test [3] it was -56.3% (inactive); in test [7], -10.9% (inactive); in test [8], -40.1% (inactive). Moreover, the inhibition of aggregation in test [2] was 32.3% (inactive). For the same compound, the results for the nuclei count in test [2] and in test [3] were 79.5% and 117%, respectively. In test [4], the fluorescence slope was -0.601 (inactive). Moreover, the NADPH fluorescence slope in test [5] is -1.4e-05 (inactive). Also, the slope in test [6] was 0.00309 (inactive).
As to `CC12CN3CC(C)(CN(C1)C3c1cc(Br)ccc1O)C2=O` (centres undefined), the cell count in test [1] worked out at 305. Also, the inhibition in test [1] is 0% (inactive); in test [3], 39% (inactive); in test [7], 3.76% (inactive); in test [8], 37.4% (inactive). Also, the inhibition of aggregation in test [2] is 1.6% (inactive). In addition, the values for the nuclei count in test [2] and in test [3] were 121% and 83.4%, respectively. Moreover, the fluorescence slope in test [4] is -0.474 (inactive). Also, the NADPH fluorescence slope in test [5] is -4.6e-06 (inactive). In addition, in test [6], the slope was 0.00402 (inactive).
Consider `CCOC(=O)CSc1nnc(NCC(=O)OC(C)C)c(=O)[nH]1`, for which the cell count in test [1] turned out to be 634. Moreover, the inhibition was 7.2% (inactive) in test [1], -81.4% (inactive) in test [3], 9.31% (inactive) in test [7] and 3.05% (inactive) in test [8]. Besides, in test [2], the inhibition of aggregation is 3.7% (inactive). Further, the figures for the nuclei count in test [2] and in test [3] were 100% and 144%, respectively. In test [4], the fluorescence slope was -0.573 (inactive). Moreover, the NADPH fluorescence slope in test [5] was 3.9e-05 (inactive). Moreover, the slope in test [6] is 0.00694 (inactive).
As for `Cc1noc(C)c1C(=O)Nc1ccc(Cl)cc1C(F)(F)F`, the cell count in test [1] stood at 327. Moreover, the inhibition in test [1] was -13.5% (inactive); in test [3] it was -6% (inactive); in test [7], 17.2% (inactive); in test [8] it was 18% (inactive). In addition, the inhibition of aggregation in test [2] was 1.7% (inactive). Besides, the nuclei count in test [2] stood at 99.5%; in test [3], 102%. Moreover, the fluorescence slope in test [4] was -0.625 (inactive). Moreover, in test [5], the NADPH fluorescence slope was -1e-05 (inactive). Moreover, the slope in test [6] was 0.0031 (inactive).
As for `O=P1(O)C=C(c2ccccc2)NC(c2ccccc2)=C1`, the cell count in test [1] is 405. The inhibition in test [1] is 3.4% (inactive); in test [3], -48% (inactive); in test [7] it was 10.1% (inactive); in test [8] it was 7.48% (inactive). The inhibition of aggregation in test [2] is -6.9% (inactive). Besides, the nuclei count in test [2] amounted to 92.3%; in test [3], 117%. Further, the fluorescence slope in test [4] was -0.35 (inactive). Besides, the NADPH fluorescence slope in test [5] was -5e-07 (inactive). Besides, in test [6], the slope is 0.00466 (inactive).
`CC(C)(C)SCCNC(=O)CN1C(=O)c2ccccc2S1(=O)=O`: in test [1], the cell count is 625. Further, the inhibition in test [1] was -4.2% (inactive); in test [3], -29.7% (inactive); in test [7] it was 3.26% (inactive); in test [8], -7.98% (inactive). Besides, the inhibition of aggregation in test [2] is -13.2% (inactive). Besides, the nuclei count stood at 97.6% in test [2] and 106% in test [3]. Besides, the fluorescence slope in test [4] is -0.499 (inactive). In test [5], the NADPH fluorescence slope was -8.2e-06 (inactive). In addition, the slope in test [6] was 0.00704 (inactive).
Regarding `Cn1c(NC(=O)c2cccc(Cn3cc(Cl)cn3)c2)nc2ccccc21`, the cell count in test [1] was 778. Also, the inhibition in test [1] is -2.9% (inactive); in test [3] it was -61.1% (inactive); in test [7], -25.1% (inactive); in test [8] it was -112% (inactive). Also, in test [2], the inhibition of aggregation is -32.7% (inactive). In addition, the nuclei count in test [2] was found to be 104%; in test [3], 113%. For the same compound, the fluorescence slope in test [4] is -0.548 (inactive). For the same compound, in test [5], the NADPH fluorescence slope is -1.6e-05 (inactive). Further, the slope in test [6] is 0.00464 (inactive).
`COc1cc(C(O)c2nc3ccccc3n2C)cc(OC)c1OC` (centres undefined): in test [1], the cell count is 384. The inhibition in test [1] is 25.8% (active); in test [3], -13.7% (inactive); in test [7] it was 2.58% (inactive); in test [8], 18.3% (inactive). In addition, the inhibition of aggregation in test [2] is 21.2% (inactive). Moreover, the nuclei count in test [2] was determined as 81.3%; in test [3], 108%. Further, in test [4], the fluorescence slope is -0.453 (inactive). Moreover, the NADPH fluorescence slope in test [5] is -2.3e-05 (inactive). In test [6], the slope is 0.00191 (inactive).
